Experimental findings from PubChem BioAssay AID2778 (National Center for Advancing Translational Sciences (NCATS), 2010) are described below.

Results filed as inconclusive are left out. A call without a number means that no potency is given here. Active and inactive are the calls of the source. The call rests on the fitted dose curve; in most records, active means well fitted inhibition curve with a large enough effect; inconclusive means small, poorly fitted or top-dose-only effect, or effect the other way; inactive means flat fitted curve, though single readings scatter.
Potency means the concentration at half of the fitted maximal effect.

Menin (Homo sapiens), sequence (O00255 whole entry, looked up): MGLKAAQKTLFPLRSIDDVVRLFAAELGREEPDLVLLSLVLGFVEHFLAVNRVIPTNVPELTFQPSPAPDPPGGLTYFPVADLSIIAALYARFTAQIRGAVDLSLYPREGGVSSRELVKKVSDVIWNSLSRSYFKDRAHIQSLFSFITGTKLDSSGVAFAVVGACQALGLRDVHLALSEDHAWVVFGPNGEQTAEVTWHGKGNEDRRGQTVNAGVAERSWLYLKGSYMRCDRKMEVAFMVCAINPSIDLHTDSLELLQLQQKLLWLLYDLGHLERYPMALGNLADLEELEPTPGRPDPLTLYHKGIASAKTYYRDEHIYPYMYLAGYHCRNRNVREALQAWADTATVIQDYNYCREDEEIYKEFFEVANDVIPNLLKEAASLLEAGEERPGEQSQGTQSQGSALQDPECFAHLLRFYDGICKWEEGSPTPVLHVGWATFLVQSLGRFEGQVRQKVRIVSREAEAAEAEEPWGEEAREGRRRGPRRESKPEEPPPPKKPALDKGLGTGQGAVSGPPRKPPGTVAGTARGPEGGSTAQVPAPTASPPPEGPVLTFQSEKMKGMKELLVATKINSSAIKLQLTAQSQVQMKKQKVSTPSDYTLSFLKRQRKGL

The test deals with Menin (Homo sapiens) (UniProt O00255). The test is described as follows: Confirmation of Inhibitors Targeting the Menin-MLL Interaction in MLL Related Leukemias: Confirmation in an HTRF (commercial TR-FRET) Assay using His-tagged menin and biotin-labeled MLL peptide. The following applies: His-menin / biotin-MLL peptide binding; series mostly up to 126 µM. An outline of the steps:
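Compounds were incubated 1 hr at ambient with a preformed His6-menin (200 nM)/biotinylated MLL-w.t. peptide (80 nM) complex in Tris pH 7.5 buffer; anti-His Eu-cryptate (3.5 nM) and SA-XL665 (10 nM) added, TR-FRET read after 1h.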
For orientation: In TR-FRET formats the signal depends on donor and acceptor labels being close together.
Consider `Fc1ccccc1C1c2cccn2CCN1C(=S)Nc1ccc(Br)cc1` (configuration not stated), for which the Potency entry was “inactive”.
The figure for `CNC[C@H](CC1CCCCC1)NC[C@H](Cc1ccccc1)NCCC12CC3CC(CC(C3)C1)C2` is 251 µM (active); for `Cc1ccccc1CN1CCN(C(C)C(=O)NCc2ccccc2)CC1` (configuration not stated) it is “inactive”; for `COc1ccc(-c2csc(NC(=O)c3cc(-c4cccs4)nc4ccccc34)n2)c(OC)c1` it is “inactive”.
Then `CCOC(=O)N1CCN(CCC(=O)c2ccc(Br)cc2)CC1`, with “inactive”; and `O=C(Nc1nnc(-c2ccccc2SCc2ccccc2)s1)Nc1ccccc1F`, with “inactive”; and `COc1cccc(OC)c1NC(=O)CN1CCN(C)CC1`, with “inactive”.
As for `O=C(NC(=S)N1CCCc2ccccc21)c1ccc([N+](=O)[O-])cc1`, the Potency result is “inactive”.
On to `CC(=O)NC1C(=O)N(CCN2CCOCC2)c2ccc(F)cc21` (configuration not stated), for which the Potency entry is “inactive”.
The entry for `CCCNC(=O)c1ccc2c(=O)c(O)c(C)[nH]c2c1` is “inactive”; for `Oc1ccc2ccccc2c1N=Nc1nccs1` it is “inactive”.
For the compound `CN1CCN(CC(=O)Nc2ccc(S(=O)(=O)N(C)C)cc2)CC1`, the Potency result is “inactive”.
`CC1CN(c2c3c(nc4ncnn24)CCCC3)CC(C)O1` (configuration not stated): the Potency result was “inactive”.
The entry for `OC(c1ccccn1)(c1ccccn1)c1ccccn1` is “inactive”.
As for `O=C1C(=O)c2ncccc2-c2cccnc21`, the Potency result is “inactive”.
For the compound `Cc1ccc(Nc2nc(N)[nH]c(=O)c2N=O)cc1`, the Potency result is “inactive”.
Turning to `Cc1ccc(C2=NN(C(=O)c3ccccc3F)C(c3ccccc3F)C2)cc1` (configuration not stated), the Potency result is “inactive”.
